Reference: the supplement of paper PMC4022240
± gives the standard deviation.

T1: HaloTag-ATRX ADD domain (163-292)
T1 chain: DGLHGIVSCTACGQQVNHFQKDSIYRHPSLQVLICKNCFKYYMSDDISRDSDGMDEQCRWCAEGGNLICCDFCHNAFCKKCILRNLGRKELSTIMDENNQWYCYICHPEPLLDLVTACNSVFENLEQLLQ

B1: Unmod H2A variant L N K L L G K V T I A Q G (peptide)
chain: LNKLLGKVTIAQG
B2: Unmod H2A variant I Q A V L L P K K T E S H (peptide)
chain: IQAVLLPKKTESH
B3: Unmod H2B variant P E P A K S A P A P K K G (peptide)
chain: PEPAKSAPAPKKG
B4: Unmod H2B variant P E P T K S A P A P K K G (peptide)
chain: PEPTKSAPAPKKG
B5: Unmod H2A variant L Q L A I R N D E E L N K (peptide)
chain: LQLAIRNDEELNK

Molecular target: T1, HaloTag-ATRX ADD domain (163-292)
Assay: peptide microarray binding signal (635 nm), min-max normalized on array (fraction of array maximum); higher = stronger binding
Settings: peptide region: Unmod H2A variant; binder concentration: 50 nM
Outline: (§1)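 Two probe formats were used for 1 h at 4°C: biotin-labelled HaloTag reader fusions (10 nM to 1 μM) with streptavidin-Alexa Fluor 647, and rabbit histone antibodies (1:10,000 to 1:2,000) with anti-rabbit Alexa 647. Both were applied to nitrocellulose arrays of histone 13-mer peptide–cellulose conjugates printed in triplicate with a Cy3 tracer and blocked overnight at 4°C. Signal was read at 635 nm and misprints at 532 nm on an Axon GenePix 4000B. Binding signal is expressed as the triplicate-spot mean intensity, min-max scaled for each library.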

First: B1
Second: B2
The “peptide microarray binding signal” value of the first is lower: 0.0216 ± 0.0016 for the first, 0.0353 ± 0.0028 for the second.

B5 was tested, and the “peptide microarray binding signal” value was 0.0213 ± 0.0039.

Same assay, conditions: peptide region: Unmod H2A variant; binder concentration: 500 nM

B1 and B2 are within error of each other in “peptide microarray binding signal” value: 0.028 ± 0.0031 for the first, 0.0333 ± 0.018 for the second.

B5 was tested, and the “peptide microarray binding signal” value was 0.0279 ± 0.0038.

Molecular target: HaloTag-ING2 PHD (mouse Ing2 200-280)
Assay: as above
Settings: peptide region: Unmod H2A variant; binder concentration: 10 nM
Outline: as §1

First: B1
Second: B2
The “peptide microarray binding signal” value of the first is lower: 0.006087 ± 5.8e-05 for the first, 0.0199 ± 0.00099 for the second.

B5 was tested, and the “peptide microarray binding signal” value was 0.005968 ± 4.9e-05.

Same assay, conditions: peptide region: Unmod H2A variant; binder concentration: 100 nM

Compared with B1, B2 is higher in “peptide microarray binding signal” value: 0.032 ± 0.015 for the first, 0.0828 ± 0.029 for the second.

With B5 the “peptide microarray binding signal” value was 0.03182 ± 0.00024.

Molecular target: anti-H3K4me3 antibody ab8580
Assay: as above
Settings: peptide region: Unmod H2A variant; binder concentration: 1:2,000 dilution
Outline: as §1

Compared with B1, B2 is lower in “peptide microarray binding signal” value: 0.00715 ± 0.00038 for the first, 0.00283 ± 0.0019 for the second.

For B5, the “peptide microarray binding signal” value was 0.0182 ± 0.0049.

Same assay, conditions: peptide region: Unmod H2A variant; binder concentration: 1:10,000 dilution

First: B1
Second: B2
The “peptide microarray binding signal” value of the first is lower: 0.00171 ± 3.3e-05 for the first, 0.00371 ± 0.00028 for the second.

For B5, the “peptide microarray binding signal” value was 0.00422 ± 0.00051.

Molecular target: anti-H3K9me3 antibody ab8898
Assay: as above
Settings: peptide region: Unmod H2A variant; binder concentration: 1:2,000 dilution
Outline: as §1

First: B1
Second: B2
The “peptide microarray binding signal” value of the first is lower: 0.00115 ± 4.6e-05 for the first, 0.00285 ± 0.00015 for the second.

For B5, the “peptide microarray binding signal” value was 0.00439 ± 0.00042.

Same assay, conditions: peptide region: Unmod H2A variant; binder concentration: 1:10,000 dilution

First: B1
Second: B2
The “peptide microarray binding signal” value of the first is lower: 0.001614 ± 1.6e-05 for the first, 0.0045 ± 0.00048 for the second.

B5 was tested, and the “peptide microarray binding signal” value was 0.00588 ± 0.00021.

Molecular target: T1, HaloTag-ATRX ADD domain (163-292)
Assay: as above
Settings: peptide region: Unmod H2B variant; binder concentration: 50 nM
Outline: as §1

First: B3
Second: B4
The “peptide microarray binding signal” value of the first is lower: 0.00404 ± 8.4e-05 for the first, 0.006019 ± 5.5e-05 for the second.

Same assay, conditions: peptide region: Unmod H2B variant; binder concentration: 500 nM

First: B3
Second: B4
The “peptide microarray binding signal” value of the first is lower: 0.00971 ± 0.00016 for the first, 0.0126 ± 0.00066 for the second.

Molecular target: HaloTag-ING2 PHD (mouse Ing2 200-280)
Assay: as above
Settings: peptide region: Unmod H2B variant; binder concentration: 10 nM
Outline: as §1

Compared with B3, B4 is higher in “peptide microarray binding signal” value: 0.00346 ± 6.5e-05 for the first, 0.0173 ± 0.011 for the second.

Same assay, conditions: peptide region: Unmod H2B variant; binder concentration: 100 nM

Compared with B3, B4 is higher in “peptide microarray binding signal” value: 0.00369 ± 5.6e-05 for the first, 0.0103 ± 0.0017 for the second.

Molecular target: anti-H3K4me3 antibody ab8580
Assay: as above
Settings: peptide region: Unmod H2B variant; binder concentration: 1:2,000 dilution
Outline: as §1

First: B3
Second: B4
The “peptide microarray binding signal” value of the first is lower: 0.000359 ± 3.7e-06 for the first, 0.001 ± 0.0001 for the second.

Same assay, conditions: peptide region: Unmod H2B variant; binder concentration: 1:10,000 dilution

Going from B3 to B4, the “peptide microarray binding signal” value rises from 0.00097 ± 2e-05 to 0.00205 ± 0.00015.

Molecular target: anti-H3K9me3 antibody ab8898
Assay: as above
Settings: peptide region: Unmod H2B variant; binder concentration: 1:2,000 dilution
Outline: as §1

First: B3
Second: B4
The “peptide microarray binding signal” value of the first is lower: 0.000408 for the first, 0.000649 ± 1.2e-05 for the second.

Same assay, conditions: peptide region: Unmod H2B variant; binder concentration: 1:10,000 dilution

Compared with B3, B4 is higher in “peptide microarray binding signal” value: 0.000346 ± 3.8e-06 for the first, 0.00115 ± 2e-05 for the second.
